Measurements as given in the supplement of paper PMC11172423.
A number with no mark means an inactive call.

Assays:
[1] = test system: Falciformispora senegalensis CBS197.79; test: growth relative to untreated control; higher = less inhibition, active = 20 or less
Method in brief: (§1)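 Hyphal fragments of M. mycetomatis MM55 or F. senegalensis CBS197.79 were suspended in colourless RPMI 1640 with L-glutamine and MOPS at 68–72% transmission at 660 nm. They were exposed in 96-well plates to compound at 100 or 25 µM for 7 days at 37 °C. Viability was read with MTS (2 h, 490 nm) or resazurin (600 nm). Growth is metabolic activity relative to the untreated growth control, both corrected with a medium-plus-dye blank.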

[2] = test system: Madurella mycetomatis MM55; test: as above
Method in brief: as §1

Row | Compound | growth ([1]; 25 µM) | growth ([1]; 100 µM) | growth ([2]; 25 µM) | growth ([2]; 100 µM)
1 | Cc1cc(C)c(Nc2ccnc(Nc3ccc(C#N)cc3)n2)c(C)c1 | 103% | 99.4% | 92.4% | 86.6%
2 | Cc1cc(Nc2cc(N)ncn2)c(=O)n2c1C(=O)NC21CCCCC1 | 111% | 107% | 85.9% | 84.7%
3 | CN(C)CCNC(=O)c1csc(Nc2ccc(Cl)c(Cl)c2)n1 | 92.7% | 83.6% | 47.4% | 62.3%
4 | COc1cc2c3cc1Oc1c(OC)c(OC)cc4c1[C@@H](Cc1ccc(O)c(c1)Oc1ccc(cc1)C[C@@H]3N(C)CC2)N(C)CC4 | 99.1% | 12.6% (active) | 88.9% | 5.99% (active)
5 | Cc1nn(C2CCS(=O)(=O)C2)c(C)c1C1Nc2ccccc2C(=O)N1Cc1ccc2c(c1)OCO2 (configuration not stated) | 84.3% | 93.6% | 82.2% | 91.4%
6 | Cc1noc(C2CN(C(=O)c3ccc(Nc4nccc(-c5ccc(Cl)cc5)n4)cc3)C2)n1 | 73.8% | 99.2% | 122% | 73.7%
7 | Cn1nc(-c2cccc(C#N)c2)c2cc(-c3n[nH]c(C4CCCN4)n3)ccc21 (configuration not stated) | 98.7% | 94.2% | 92.7% | 74.9%
8 | Cn1cc(CN2CCc3c(c(C(=O)NCc4nccs4)nn3Cc3ccccc3)C2)c2ccccc21 | 89.7% | 101% | 88.4% | 32.5%
9 | FC(F)(F)c1cc(Nc2nc3cnc(NCC4CC4)nc3n2C2CCNCC2)cc(C(F)(F)F)c1 | 81.9% | 20.9% | 34.1% | 5.31% (active)
10 | CN(C)CCOc1ccc(/C(=C(/CCCl)c2ccccc2)c2ccccc2)cc1 | 0% (active) | 0% (active) | 7.23% (active) | 6.66% (active)
11 | COc1ccc(Cl)cc1-c1nc(C(=O)NCCN2CCCCC2)c(C(C)C)s1 | 94.5% | 77.6% | 14.8% (active) | 6.6% (active)
12 | CCCCN(CCCC)CCC(O)c1cc2c(Cl)cc(Cl)cc2c2cc(C(F)(F)F)ccc12 (configuration not stated) | 98.2% | 106% | 75.6% | 77.3%
13 | CN1CCC[C@@H]1CCO[C@](C)(c1ccccc1)c1ccc(Cl)cc1 | 17.9% (active) | 13.7% (active) | 11.1% (active) | 4.37% (active)
14 | CC(C)Nc1ncc2nc(Nc3cc(F)cc(Cl)c3)n(C3CCNCC3)c2n1 | 101% | 99.6% | 91.1% | 94.2%
15 | CN1CCC(N2CCC(NC(=O)c3cc4c(F)cccc4s3)CC2)CC1 | 91.4% | 15.5% (active) | 131% | 46.6%
16 | CCN(CC)CCNC(=O)c1ccc(NC(=O)c2cc3c(C)nn(-c4ccc(Cl)cc4)c3s2)cc1 | 58.4% | 61.2% | 59.2% | 108%
17 | CN(C)C(=N)N=C(N)N | 104% | 105% | 87% | 87.2%
18 | Cn1ccnc1SCC(=O)Nc1ccc(C(=O)Nc2ncccc2O)cc1 | 87.2% | 79.4% | 102% | 64.9%
19 | Cc1cccnc1Nc1cn2cc(-c3ccnc(OC(C)C)n3)ccc2n1 | 101% | 91% | 36.1% | 6.2% (active)
20 | Cc1c(O)cccc1C(=O)N[C@@H](CSc1ccccc1)[C@H](O)CN1C[C@H]2CCCC[C@H]2C[C@H]1C(=O)NC(C)(C)C | 107% | 105% | 83.9% | 88.2%
21 | CS(=O)(=O)NC1CCN(C(=O)c2ccc(Nc3nccc(-c4cc(Cl)cc(C(F)(F)F)c4)n3)cc2)C1 (configuration not stated) | 93.2% | 82.5% | 122% | 95.4%
22 | Cn1nc(-c2cccc(CNC3CCc4ccc(O)cc43)c2)c2cnc(NC3CCCC3)nc21 (configuration not stated) | 18% (active) | 21.3% | 5.13% (active) | 10.2% (active)
23 | CC(=O)[C@@]1(O)CC[C@H]2[C@H]3CCC4=CC(=O)CC[C@@]4(C)[C@H]3CC[C@@]21C | 92.2% | 106% | 80.2% | 83.8%
24 | O=C(Nc1ccc(Cl)c(C(F)(F)F)c1)Nc1ccc(Cl)c(C(F)(F)F)c1 | 99.4% | 88.1% | 43.5% | 49.6%

Row | Compound | growth ([1]; 25 µM) | growth ([1]; 100 µM) | growth ([2]; 25 µM) | growth ([2]; 100 µM)
25 | COc1cc(NC(=O)Nc2cccc(CNC(=O)O[C@H]3CCOC3)c2)ccc1-c1cnco1 | 100% | 102% | 100% | 81.8%
26 | FC(F)(F)c1ccc(CNc2ccc(Cc3c[nH]c4ncc(Cl)cc34)cn2)cn1 | 95.7% | 106% | 93.1% | 95.5%
27 | CC[C@H](C)[C@H]1O[C@]2(C=C[C@@H]1C)C[C@@H]1C[C@@H](C/C=C(\C)[C@@H](O[C@H]3C[C@H](OC)[C@@H](O[C@H]4C[C@H](OC)[C@H](NC(C)=O)[C@H](C)O4)[C@H](C)O3)[C@@H](C)/C=C/C=C3\CO[C@@H]4[C@H](O)C(C)=C[C@@H](C(=O)O1)[C@]34O)O2 | 101% | 91.4% | 74.9% | 116%
28 | CC(Nc1ccc2c(c1)OCCCO2)C(=O)Nc1cc(C(F)(F)F)ccc1N1CCOCC1 (configuration not stated) | 87.5% | 86.1% | 97.8% | 125%
29 | FC(F)(F)c1cc(Cl)cc(Nc2nc3cnc(NCC4CC4)nc3n2C2CCNCC2)c1 | 95% | 17.6% (active) | 53.7% | 4.76% (active)
30 | COc1ccc(CCN(Cc2cccs2)C(=O)c2cc3sccc3n2C)cc1OC | 97.9% | 113% | 5.66% (active) | 31.3%
31 | CC(=O)Oc1ccccc1C(=O)Nc1ncc([N+](=O)[O-])s1 | 97.4% | 104% | 87.7% | 95.6%
32 | C[C@H](CS)C(=O)N1CCC[C@H]1C(=O)O | 109% | 91.7% | 77.5% | 95.8%
33 | COc1cccc(-c2ccc(NC(=O)C3=C(C(=O)O)CCC3)c(F)c2)c1 | 109% | 105% | 76.1% | 91.5%
34 | COc1ccc(-c2cc3ncnc(N4CCN(CCN5CCCC5)CC4)c3s2)cc1 | 7.35% (active) | 14.9% (active) | 4.86% (active) | 4.96% (active)
35 | CCOc1cc(C(C)(C)C)ccc1C1=N[C@@](C)(c2ccc(Cl)cc2)[C@@](C)(c2ccc(Cl)cc2)N1C(=O)N1CCN(CCCS(C)(=O)=O)CC1 | 99.6% | 101% | 86.9% | 99.8%
36 | CCN1C(=O)N(CCC(C)C)C2(CCN(Cc3cc(O)cc(Cl)c3)CC2)C1=O | 91% | 92.9% | 99.4% | 104%
37 | COc1ccc(-c2ccc3c(-c4ccc(F)cc4)cnc(N)c3c2)cn1 | 94.3% | 75.2% | 88.1% | 38.6%
38 | CN(C)CCCN1c2ccccc2Sc2ccc(Cl)cc21 | 22.7% | 7.45% (active) | 4.01% (active) | 3.82% (active)
39 | C[C@@H]1[C@@H](NC(=O)c2cn3cc(Cl)ccc3n2)C[C@H]2C[C@@H]1C2(C)C | 95.5% | 102% | 69.5% | 7.3% (active)
40 | CCCOc1ccc(C(F)(F)F)cc1NC(=O)c1nc2nccc(C)n2n1 | 91.7% | 90% | 62% | 84.4%
41 | CC(C)Nc1cccnc1N1CCN(C(=O)c2cc3cc(NS(C)(=O)=O)ccc3[nH]2)CC1 | 101% | 96.5% | 104% | 96.3%
42 | CC(C)N1CCN(c2ccc(OC[C@H]3CO[C@](Cn4cncn4)(c4ccc(Cl)cc4Cl)O3)cc2)CC1 | 20.1% | 7.6% (active) | 3.57% (active) | 2.95% (active)
43 | Nc1nc(S)c2[nH]cnc2n1 | 106% | 103% | 71.8% | 92.8%
44 | CC(C)Nc1ncc2nc(Nc3cc(Cl)cc(C(F)(F)F)c3)n(C3CCNCC3)c2n1 | 90.2% | 69.2% | 118% | 4.67% (active)
45 | O=C(NC(CCO)C1CCCCC1)c1cc2ccc(C(F)(F)F)cc2[nH]1 (configuration not stated) | 79.2% | 100% | 101% | 85.3%
46 | CC[C@H](NC(=O)c1cc2c(F)cccc2[nH]1)c1ccccc1 | 77.9% | 99% | 8.07% (active) | 5.18% (active)
47 | NC1(c2ccc(-c3nc4ccn5c(O)nnc5c4cc3-c3ccccc3)cc2)CCC1 | 104% | 14% (active) | 79.3% | 3.13% (active)
48 | O=C1CN(C(=O)CCC2CCCC2)C(c2ccc(F)cc2)c2cc(Cl)ccc2N1 (configuration not stated) | 71.2% | 74.3% | 69.6% | 94.9%
